PubChem BioAssay (NCI)
Compounds without any hit were thinned out: in the full panel of roughly 83,000, 20% have a hit.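 Assay: single dose, 48 h. Readout: percent growth (0 = no net growth; negative = cell death). Active: <10.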 Calls of active or inactive are those of the source.

Legend:
Assay in all cases: NCI-60 one-dose screen, 48 h (100 = growth as untreated, 0 = no growth, -100 = all killed)
[1] = system: NCI-H23 lung; details: 10 µM unless noted
[2] = system: NCI-H460 lung; details: 10 µM unless noted
[3] = system: 786-0 renal; details: 10 µM unless noted
[4] = system: DU-145 prostate; details: 10 µM unless noted
[5] = system: MDA-MB-231 breast; details: 10 µM unless noted
[6] = system: SF-268 CNS; details: 10 µM unless noted
[7] = system: SF-539 CNS; details: 10 µM unless noted
[8] = system: UACC-257 melanoma; details: 10 µM unless noted
[9] = system: HCT-15 colon; details: 10 µM
[10] = system: PC-3 prostate; details: 10 µM unless noted
[11] = system: SK-MEL-5 melanoma; details: 10 µM unless noted
[12] = system: LOX IMVI melanoma; details: 10 µM unless noted
[13] = system: SK-MEL-28 melanoma; details: 10 µM unless noted
[14] = system: SN12C renal; details: 10 µM unless noted
[15] = system: NCI/ADR-RES ovarian; details: 10 µM unless noted
[16] = system: SW-620 colon; details: 10 µM unless noted
[17] = system: MCF7 breast; details: 10 µM unless noted
[18] = system: HCT-116 colon; details: 10 µM unless noted
[19] = system: HCC-2998 colon; details: 10 µM unless noted
[20] = system: KM12 colon; details: 10 µM unless noted

Measured: growth

CCOc1ccc(C(O)CN(C)Cc2ccccc2)cc1Cl (centres undefined)
inactive: [1] 91.3% | [2] 102% | [3] 100% | [4] 103% | [5] 93.6% | [6] 95.5% | [7] 108% | [8] 108% | [9] 106% | [10] 89.3% | [11] 93.2% | [12] 98.6% | [13] 98.5% | [14] 102% | [15] 99.4% | [16] 98.5% | [17] 98.6% | [18] 101% | [19] 102% | [20] 100%

C=CCN1C(=O)C(CC)(CCC(C)C)C(=O)NC1=S (centres undefined)
inactive: [1] 105% | [2] 105% | [3] 97.7% | [4] 105% | [5] 108% | [6] 109% | [7] 111% | [8] 89.5% | [9] 105% | [10] 91.7% | [11] 105% | [12] 109% | [13] 104% | [14] 101% | [15] 106% | [16] 104% | [17] 107% | [18] 105% | [19] 124% | [20] 108%

CNC(=O)Oc1ccccc1
inactive: [1] 107% | [2] 104% | [3] 104% | [4] 113% | [5] 110% | [6] 107% | [7] 107% | [8] 102% | [9] 102% | [10] 106% | [11] 97.1% | [12] 106% | [13] 86.2% | [15] 102% | [16] 101% | [17] 87% | [18] 106% | [19] 119% | [20] 100%

Cc1cc(NC(=O)NCCOc2ccc(N3C(N)=NC(N)=NC3(C)C)cc2Cl)ccc1S(=O)(=O)F
inactive: [1] 40.2% | [3] 35.3% | [4] 34.4% | [5] 58% | [6] 29% | [7] 33.6% | [8] 32.2% | [9] 92% | [11] 23.1% | [12] 12.8% | [13] 51.8% | [15] 102% | [16] 23.4% | [18] 13.9% | [19] 47.3% | [20] 20.1%
active: [2] 9.44% | [10] -2.88% | [14] 7.66% | [17] 4.3%

Cc1ccc2oc(=O)c3c(c2c1)OC(N)=C(C#N)C3c1ccco1 (centres undefined)
inactive: [1] 98.3% | [2] 105% | [3] 102% | [4] 103% | [5] 103% | [6] 101% | [7] 101% | [8] 96.6% | [9] 103% | [10] 95.9% | [11] 101% | [12] 96.8% | [13] 113% | [14] 101% | [15] 102% | [16] 101% | [17] 93.8% | [18] 99.9% | [19] 109% | [20] 98.9%

C[CH2][Pb]([CH2]C)([CH2]C)[O]C(=O)COC
active: [1] -2.61% | [2] 3.94% | [3] -46.4% | [5] 8.7% | [6] -14.8% | [7] -41.8% | [9] 8.99% | [11] -74.9% | [12] -20.8% | [14] 2.97% | [15] 4.13% | [16] -28.3% | [17] 0.034% | [18] -29.7% | [19] -49.9% | [20] 5.08%
inactive: [4] 10.3% | [10] 14.1% | [13] 18.2%

CC1(C)CC(=O)CC(C)(C)N1N=O
inactive: [1] 102% | [2] 114% | [3] 109% | [4] 107% | [5] 109% | [6] 106% | [7] 94.3% | [8] 104% | [9] 98.1% | [11] 111% | [12] 97.1% | [13] 109% | [14] 106% | [15] 100% | [17] 97.9% | [18] 96.3% | [19] 97.9% | [20] 99.1%

O=C(O)C1[O][Sb][O]C1C(=O)O (centres undefined)
active: [12] -57.9%
inactive: [1] 110% | [2] 108% | [3] 102% | [4] 91.4% | [5] 128% | [6] 93% | [7] 98.2% | [8] 98.2% | [9] 88.5% | [10] 102% | [11] 86.9% | [13] 94% | [14] 104% | [15] 103% | [16] 117% | [17] 92% | [18] 103% | [19] 106% | [20] 99.5%

CC1(C)N=C(N)N=C(N)N1c1ccc(CNC(=O)Nc2ccc(S(=O)(=O)F)c(Cl)c2)c(Cl)c1
active: [2] 7.59% | [10] 4.03% | [17] 1.42%
inactive: [1] 31.1% | [3] 30.8% | [4] 31.7% | [5] 60.8% | [6] 26.5% | [7] 24.9% | [8] 23% | [9] 47.5% | [11] 24.1% | [12] 11.9% | [13] 48.6% | [14] 17% | [15] 103% | [16] 12.5% | [18] 10.1% | [19] 39.7% | [20] 21.2%

NC(=O)NC(=O)CI
inactive: [1] 95.5% | [2] 106% | [3] 88% | [4] 101% | [5] 94.9% | [6] 101% | [7] 109% | [8] 79.1% | [9] 85.7% | [10] 98.5% | [11] 93.9% | [13] 89.5% | [14] 85% | [15] 99.4% | [16] 27.6% | [17] 94.3% | [18] 36.8% | [19] 113% | [20] 107%
active: [12] -67.3%

CC1(C)N=C(N)N=C(N)N1c1ccc(OCCCCNC(=O)Nc2cccc(S(=O)(=O)F)c2)c(Cl)c1
inactive: [1] 39.8% | [2] 14.2% | [3] 35.8% | [4] 37.1% | [5] 59.6% | [6] 44.4% | [7] 40.1% | [8] 45.4% | [9] 90.3% | [11] 25.9% | [12] 13.7% | [13] 60.3% | [15] 110% | [16] 27.1% | [17] 15% | [18] 16.4% | [19] 50.8% | [20] 41.7%
active: [10] 5.73% | [14] 7.54%

CSc1ccccc1NP1(=O)OCC(C)([N+](=O)[O-])CO1 (centres undefined)
inactive: [1] 106% | [2] 101% | [3] 113% | [4] 109% | [5] 105% | [6] 105% | [7] 91.4% | [8] 106% | [9] 93.1% | [10] 98% | [11] 98.2% | [12] 97.3% | [13] 98.6% | [14] 98% | [15] 109% | [16] 101% | [17] 98.1% | [18] 98% | [19] 104% | [20] 104%

COc1ccc(C2SCC(=O)Nc3c2c(C)nn3-c2nc3ccc(C)cc3s2)cc1O (centres undefined)
inactive: [1] 55.3% | [2] 15.7% | [3] 58.4% | [4] 73.5% | [5] 36% | [6] 44.8% | [7] 31% | [8] 70.1% | [9] 23.9% | [10] 19.9% | [11] 16.6% | [12] 36.9% | [13] 51.1% | [14] 49.6% | [15] 17.3% | [16] 28.1% | [17] 15.4% | [18] 34.1% | [19] 54.2% | [20] 16.2%

O=C1c2ccccc2C(=O)N1[N+](=O)[O-]
inactive: [1] 95.3% | [2] 102% | [3] 100% | [4] 106% | [5] 101% | [6] 104% | [7] 108% | [8] 101% | [9] 110% | [10] 94.9% | [11] 104% | [12] 91.6% | [13] 112% | [14] 97.2% | [15] 97.9% | [16] 103% | [17] 92.5% | [18] 112% | [19] 87.2% | [20] 101%

CC[CH2][Pb]([CH2]CC)([CH2]CC)[O]C(=O)C(F)(F)F
active: [1] -46.4% | [2] -71.6% | [3] -98.6% | [4] -100% | [5] -50.3% | [6] -82.3% | [7] -99.2% | [9] -88.2% | [11] -98.3% | [12] -82.3% | [13] -97.2% | [14] -79.3% | [15] -36.6% | [16] -50.8% | [17] -79.7% | [18] -95% | [19] -84.4% | [20] -88.2%

c1ccc([As]=[As]c2ccccc2)cc1 (centres undefined)
active: [1] -37.2% | [2] -45.2% | [3] -90.4% | [4] -6.06% | [5] -60.9% | [6] -39.8% | [7] -66.8% | [8] -71.4% | [9] -86.2% | [10] -22.9% | [11] -70.5% | [12] -74.5% | [13] -25.5% | [14] -20.9% | [15] 9.34% | [16] -68.1% | [17] -76.2% | [18] -99.4% | [19] 0.927% | [20] 9.67%

CC1CC=CCC12C(=O)NC(=S)NC2=O (centres undefined)
inactive: [1] 113% | [2] 106% | [3] 107% | [4] 122% | [5] 117% | [6] 115% | [7] 98.8% | [8] 114% | [9] 103% | [10] 98.4% | [11] 103% | [12] 106% | [13] 101% | [14] 99.8% | [15] 113% | [16] 104% | [17] 105% | [18] 108% | [19] 116% | [20] 116%
